From ChEMBL document CHEMBL4513156, “CO-ADD screening of NCPRI (Romania) compounds” come the findings set out here.

For orientation: Inhibition means the percentage by which the read-out fell short of the control. A low value points to a weak effect.

Potency and affinity values are given separately.

One assay has as its system Staphylococcus aureus. Conditions: Concentration 32 ug.mL-1; ASSAY_TEST Inhibition of Bacterial Growth; detection method Absorption (OD600); MEDIA CAMHB; plate type 384well; NBS; CORNING #3640; time 18 hr.
Another assay concerns Escherichia coli. Particulars: Concentration 32 ug.mL-1; ASSAY_TEST Inhibition of Bacterial Growth; detection method Absorption (OD600); MEDIA CAMHB; plate type 384well; NBS; CORNING #3640; time 18 hr.

`NNC(=O)c1ccncc1` [ISONIAZID]: the Inhibition in the assay on Staphylococcus aureus was 27.38%; with Escherichia coli it was 20.51%.
Consider `O=C(NNC(=O)[C@@H]1C[C@H](C(=O)O)[C@@H]2CC=C[C@@H]21)c1ccncc1`, for which the results for the Inhibition in the assay on Staphylococcus aureus and with Escherichia coli were 32.09% and 14.78%, respectively.
As for `O=C(N/N=C1/C2C[C@H]3C(C2C(=O)O)[C@@H]13)c1ccncc1` (some centres not stated), the values for the Inhibition in the assay on Staphylococcus aureus and in the assay with Escherichia coli were 16.39% and 13.83%, respectively.
In the case of `O=C(N/N=C/C[C@@H]1[C@@H](/C=C/[C@@H](O)COc2ccccc2)[C@H](O)C[C@@H]1O)c1ccncc1`, the figures for the Inhibition in the assay on Staphylococcus aureus and in the assay with Escherichia coli were 16.08% and 10.98%, respectively.
For `O=C(NNC(=O)c1ccc([N+](=O)[O-])cc1C(=O)O)c1ccncc1`, in that order: 30.83% and 15.66%.
The matching figures for `O=C(N/N=C1/C[C@@H]2[C@@H](C(=O)O)[C@H]1C[C@H]2Cl)c1ccncc1`: 32.79% and 18%.
Regarding `CC(C)(C)[Si](C)(C)OCC1C2C[C@H]3C1[C@@H]3/C2=N/NC(=O)c1ccncc1` (some centres not stated), the Inhibition with Staphylococcus aureus is reported as 14.57%; with Escherichia coli, 8.28%.
Take `O=C(N/N=C1/C[C@@H]2[C@H](C1)[C@H](OC(=O)c1ccccc1)C[C@@H]2OC(=O)c1ccccc1)c1ccncc1`: the values for the Inhibition in the assay on Staphylococcus aureus and with Escherichia coli were 26.15% and 8.09%, respectively.
The matching figures for `O=C(N/N=C1\C[C@@H]2[C@@H](CO)[C@H]1C[C@H]2Cl)c1ccncc1`: 26.12% and 15.81%.
The matching figures for `O=C(N/N=C/[C@@H]1C[C@H](CO)[C@@H]2CCC[C@@H]21)c1ccncc1`: 23.56% and 14.61%.
The matching figures for `O=C(N/N=C/C[C@@H]1[C@@H](/C=N/NC(=O)c2ccncc2)[C@H](O)C[C@@H]1O)c1ccncc1`: 16.7% and 6.29%.
